Experiment [1] deals with Dual specificity protein kinase CLK3 (Homo sapiens) (UniProt P49761). The note with it: at 1 µM.
Experiment [2] concerns the target Dual specificity tyrosine-phosphorylation-regulated kinase 1A (Homo sapiens) (UniProt Q13627). Conditions: at 0.1 µM.
Experiment [3] has the same target. The note with it: at 1 µM.
The target in experiment [4] is Dual specificity tyrosine-phosphorylation-regulated kinase 1B (Homo sapiens) (UniProt Q9Y463). The note with it: at 0.1 µM.
Experiment [5] shares this target. The note with it: at 1 µM.
Experiment [6] has as its target T1, Dual specificity tyrosine-phosphorylation-regulated kinase 2 (Homo sapiens) (UniProt Q92630).
T1 sequence (whole entry): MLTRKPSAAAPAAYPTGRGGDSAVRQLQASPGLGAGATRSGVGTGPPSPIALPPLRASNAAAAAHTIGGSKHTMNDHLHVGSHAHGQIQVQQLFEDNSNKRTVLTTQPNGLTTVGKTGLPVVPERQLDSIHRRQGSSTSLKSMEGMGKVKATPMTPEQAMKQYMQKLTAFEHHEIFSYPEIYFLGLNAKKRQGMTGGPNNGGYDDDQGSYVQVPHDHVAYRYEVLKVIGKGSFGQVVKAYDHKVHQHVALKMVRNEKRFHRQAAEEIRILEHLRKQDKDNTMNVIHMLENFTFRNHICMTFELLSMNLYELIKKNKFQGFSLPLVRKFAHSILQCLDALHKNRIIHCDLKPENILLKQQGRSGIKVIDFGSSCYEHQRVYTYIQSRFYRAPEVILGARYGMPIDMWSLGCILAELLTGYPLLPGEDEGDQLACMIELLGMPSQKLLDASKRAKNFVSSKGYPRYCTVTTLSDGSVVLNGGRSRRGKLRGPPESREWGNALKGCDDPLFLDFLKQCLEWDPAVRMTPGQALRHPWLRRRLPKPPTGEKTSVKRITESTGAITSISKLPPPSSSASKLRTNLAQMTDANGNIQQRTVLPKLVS
The note with it: at 0.1 µM.

Experiment [7] addresses T1, Dual specificity tyrosine-phosphorylation-regulated kinase 2 (Homo sapiens). The note with it: at 1 µM.
Experiment [8] has as its target Glycogen synthase kinase-3 alpha (Homo sapiens) (UniProt P49840). Conditions: at 0.1 µM.
For experiment [9] the target is unchanged. Conditions: at 1 µM.
For experiment [10], the target named is Glycogen synthase kinase-3 beta (Homo sapiens) (UniProt P49841). The note with it: at 0.1 µM.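 Also: values are mean percent inhibition of GSK3B activity, from the GSK Published Kinase Inhibitor Set (PKIS) screening dataset.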
Sequence of Glycogen synthase kinase-3 beta (Homo sapiens) (P49841 whole entry, looked up): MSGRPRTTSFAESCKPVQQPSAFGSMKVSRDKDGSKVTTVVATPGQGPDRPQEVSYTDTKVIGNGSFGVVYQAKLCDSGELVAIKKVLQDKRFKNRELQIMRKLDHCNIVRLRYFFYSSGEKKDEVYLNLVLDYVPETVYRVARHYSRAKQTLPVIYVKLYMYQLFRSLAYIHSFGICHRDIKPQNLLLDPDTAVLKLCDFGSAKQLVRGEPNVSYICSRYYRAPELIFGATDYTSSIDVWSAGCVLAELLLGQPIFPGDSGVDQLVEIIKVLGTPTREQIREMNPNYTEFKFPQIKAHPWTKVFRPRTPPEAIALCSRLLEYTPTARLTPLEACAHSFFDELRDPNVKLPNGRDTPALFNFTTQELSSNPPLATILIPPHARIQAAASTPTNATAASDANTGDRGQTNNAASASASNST

Sequence of Dual specificity tyrosine-phosphorylation-regulated kinase 1B (Homo sapiens) (Q9Y463 whole entry, looked up): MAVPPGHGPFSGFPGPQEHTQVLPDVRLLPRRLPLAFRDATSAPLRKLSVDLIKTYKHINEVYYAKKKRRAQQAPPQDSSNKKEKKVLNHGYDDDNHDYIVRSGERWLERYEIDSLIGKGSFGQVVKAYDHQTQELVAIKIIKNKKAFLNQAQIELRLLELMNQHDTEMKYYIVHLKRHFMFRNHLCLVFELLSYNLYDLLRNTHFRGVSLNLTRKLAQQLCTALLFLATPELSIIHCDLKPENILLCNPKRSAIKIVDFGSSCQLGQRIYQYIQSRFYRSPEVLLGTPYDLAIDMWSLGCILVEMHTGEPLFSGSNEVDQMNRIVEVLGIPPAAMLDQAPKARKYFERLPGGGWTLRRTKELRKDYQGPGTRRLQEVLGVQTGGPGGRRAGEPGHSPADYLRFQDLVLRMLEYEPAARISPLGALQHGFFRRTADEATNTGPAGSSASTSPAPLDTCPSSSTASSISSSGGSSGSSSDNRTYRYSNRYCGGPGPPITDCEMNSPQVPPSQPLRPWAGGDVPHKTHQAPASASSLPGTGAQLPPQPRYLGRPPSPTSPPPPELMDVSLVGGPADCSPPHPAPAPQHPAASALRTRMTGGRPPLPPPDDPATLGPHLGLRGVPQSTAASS
Sequence of Glycogen synthase kinase-3 alpha (Homo sapiens) (P49840 2-483 limits assumed): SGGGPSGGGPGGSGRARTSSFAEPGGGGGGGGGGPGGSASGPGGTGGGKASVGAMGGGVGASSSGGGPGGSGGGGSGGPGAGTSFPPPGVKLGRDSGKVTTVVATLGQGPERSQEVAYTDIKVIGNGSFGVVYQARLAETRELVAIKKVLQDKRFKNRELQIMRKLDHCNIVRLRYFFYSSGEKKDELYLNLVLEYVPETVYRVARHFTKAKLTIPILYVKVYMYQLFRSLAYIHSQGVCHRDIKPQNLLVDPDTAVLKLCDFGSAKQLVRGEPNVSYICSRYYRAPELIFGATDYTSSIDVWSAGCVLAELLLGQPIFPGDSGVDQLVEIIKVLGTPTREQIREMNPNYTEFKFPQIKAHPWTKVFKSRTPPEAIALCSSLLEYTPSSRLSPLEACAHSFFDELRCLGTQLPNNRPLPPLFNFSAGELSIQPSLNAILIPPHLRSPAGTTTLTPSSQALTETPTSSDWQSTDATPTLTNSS
Sequence of Dual specificity protein kinase CLK3 (Homo sapiens) (P49761 whole entry, looked up): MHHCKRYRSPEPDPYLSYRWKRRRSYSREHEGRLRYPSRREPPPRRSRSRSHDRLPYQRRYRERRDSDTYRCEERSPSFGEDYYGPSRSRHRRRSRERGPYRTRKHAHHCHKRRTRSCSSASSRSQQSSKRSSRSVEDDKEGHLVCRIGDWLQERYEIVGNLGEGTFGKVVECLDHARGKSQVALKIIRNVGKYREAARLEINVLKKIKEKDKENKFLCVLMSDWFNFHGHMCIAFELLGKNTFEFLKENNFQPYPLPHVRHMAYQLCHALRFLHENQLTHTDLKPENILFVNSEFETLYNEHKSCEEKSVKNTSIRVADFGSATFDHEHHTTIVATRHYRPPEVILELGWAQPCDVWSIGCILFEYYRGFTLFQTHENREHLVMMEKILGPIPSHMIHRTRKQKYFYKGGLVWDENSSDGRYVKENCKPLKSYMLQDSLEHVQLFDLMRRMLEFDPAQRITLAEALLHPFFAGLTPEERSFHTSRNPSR

Regarding `NC(=O)c1cccc(Nc2nccc(Nc3cccc4[nH]ncc34)n2)c1`, the inhibition in experiment [1] was 8.54%; in [2], 3.35%; in experiment [3], 22.1%; in experiment [4] it was 5.54%; in [5], 28.3%; in experiment [6], -1.74%. Besides, the inhibition was 7.45% in experiment [7], 8.87% in experiment [8], 42.1% in experiment [9] and 8.67% in experiment [10].
On to `COc1ccccc1Nc1ncc(-c2ccccc2)o1`, for which the inhibition in [1] is 0.51%; in experiment [2], 2.5%; in [3], 3.38%; in [4], -1.91%; in [5], -1.3%; in [6], 4.18%. Besides, the inhibition in experiment [7] turned out to be 3.04%; in experiment [8], 2.25%; in experiment [9], 3.92%; in experiment [10], 2.57%.
`CCn1c(-c2nonc2N)nc2c(N3CCCC3)nccc21`: the inhibition in [1] is 1.31%; in experiment [2], 3.13%; in [3], 8.89%; in experiment [4], 2.51%; in [5] it was 6.95%; in [6], -1.18%. For the same compound, the inhibition in experiment [7] is -1.63%; in experiment [8], 1.82%; in experiment [9], 4.77%; in [10], 2%.
`CNC(=O)c1cncc(/C=C/c2c(Cl)cccc2Cl)c1`: the inhibition was -3.4% in experiment [1]; -1.12% in experiment [2]; -1.12% in experiment [3]; -1.13% in experiment [4]; 3.55% in experiment [5]; 3.17% in [6]. Moreover, the inhibition in experiment [7] was 6.98%; in experiment [8], -0.55%; in experiment [9], 3.81%; in experiment [10], -1.21%.
For the compound `Fc1cccc(COc2ccc(Nc3ncnc4cc(-c5ccc[nH]5)sc34)cc2Cl)c1`, the inhibition in experiment [1] is -1.03%; in experiment [2] it was -2.81%; in [3], -0.45%; in experiment [4], -3.77%; in [5], -3.25%; in experiment [6], 1.57%. Moreover, the inhibition in experiment [7] was 1.07%; in experiment [8] it was -2.13%; in experiment [9], 2.99%; in [10], -2.64%.
Regarding `CC1=C(C(=O)Nc2ccc3[nH]ncc3c2)C(c2ccc3ccccc3c2)CC(=O)N1` (centres undefined), the inhibition in experiment [1] worked out at 4.72%; in experiment [2] it was 3.4%; in experiment [3], 5.32%; in experiment [4], 2.6%; in [5], 3.67%; in experiment [6] it was 0.96%. The inhibition in [7] is 1.61%; in [8], 2.64%; in experiment [9], 5.8%; in [10], 2.72%.
`Cc1nn(C)c2cc(N(C)c3ccnc(Nc4cccc(S(N)(=O)=O)c4)n3)ccc12`: the inhibition was 3.34% in experiment [1]; 0.4% in experiment [2]; 0.86% in [3]; -1.86% in [4]; -1.3% in experiment [5]; 2.83% in experiment [6]. In addition, the inhibition in experiment [7] turned out to be 2.82%; in experiment [8] it was 1.79%; in experiment [9], 3.95%; in experiment [10], 0.37%.
On to `COc1cc2ncn(-c3cc(O[C@H](C)c4ccccc4Cl)c(C(N)=O)s3)c2cc1OC`, for which the inhibition was 7.93% in [1]; -0.27% in [2]; 3.73% in experiment [3]; -0.01% in experiment [4]; 0.14% in experiment [5]; 2.5% in [6]. Further, the inhibition was 5.55% in [7], 5.34% in [8], 19.8% in experiment [9] and 5.07% in [10].
Regarding `COc1cc2c(cc1Nc1nc(N3CCc4ccccc43)c3cc[nH]c3n1)N(C(=O)CN(C)C)CC2`, the inhibition was found to be 2.24% in [1]; 0.78% in experiment [2]; 3.98% in experiment [3]; 0.64% in experiment [4]; 2.3% in experiment [5]; 2.22% in experiment [6]. Also, the inhibition in experiment [7] was 2.02%; in [8], 0.35%; in experiment [9] it was 1.16%; in experiment [10], 0.15%.
For the compound `Nc1ncnc2occ(-c3ccc(NC(=O)Nc4cccc(C(F)(F)F)c4)cc3)c12`, the inhibition in experiment [2] is 3.42%; in [3] it was 6.79%; in experiment [4] it was -0.28%; in [5], 1.94%; in [6], 3.2%; in experiment [7], 2.85%. For the same compound, the inhibition turned out to be 3.15% in experiment [8], 9.54% in [9] and 2.89% in experiment [10].
Take `COc1cc(C)c(NC(=O)CN(C)C)cc1Nc1nc(Nc2cccc(F)c2C(N)=O)c2cc[nH]c2n1`: the inhibition is 13.2% in experiment [1]; 1.71% in experiment [2]; 20% in experiment [3]; 1.59% in [4]; 14.8% in experiment [5]; 2.4% in [6]. The inhibition in [7] is 5.3%; in experiment [8] it was -0.24%; in experiment [9] it was 1.07%; in [10], -1.22%.
As for `NCc1ccc(-c2nc(-c3ccc(Cl)c(O)c3)c(-c3ccncc3)[nH]2)cc1`, the inhibition amounted to 3.14% in experiment [1]; 3.51% in experiment [2]; 3.85% in [3]; 4.36% in experiment [4]; 3.42% in experiment [5]; 0.33% in experiment [6]. Also, the inhibition in [7] is 0.81%; in experiment [8], 4.59%; in experiment [9] it was 32.5%; in experiment [10], 16.9%.
Consider `CCCN1CCC=C(c2ccc(Nc3nc(Nc4ccccc4C(N)=O)c4cc[nH]c4n3)c(C)c2)C1`, for which the inhibition in experiment [1] stood at 6.97%; in experiment [2] it was 56.2%; in experiment [3], 92.3%; in experiment [4] it was 39.5%; in experiment [5] it was 71.1%; in experiment [6], 8.53%. The inhibition amounted to 44.2% in [7], 5.89% in experiment [8], 28.1% in experiment [9] and 3.05% in experiment [10].
On to `CS(=O)(=O)CCNCc1ccc(-c2ccc3ncnc(Nc4ccc(OCc5cccc(F)c5)c(C(F)(F)F)c4)c3c2)o1`, for which the inhibition is 0.98% in experiment [1]; 2.19% in experiment [2]; 1.7% in experiment [3]; -1.48% in [4]; -1.44% in experiment [5]; 2.83% in [6]. Also, the inhibition turned out to be 3.42% in experiment [7], 1.48% in [8], 0.2% in [9] and 0.25% in [10].
As for `Nc1ncnc2occ(-c3ccc(NC(=O)Nc4cc(C(F)(F)F)cc(C(F)(F)F)c4)cc3)c12`, the inhibition was determined as 1.36% in experiment [1]; 0.09% in experiment [2]; 2.4% in [3]; 0.19% in experiment [4]; 1.76% in experiment [5]; 1.71% in experiment [6]. Also, the inhibition in [7] stood at 2.18%; in experiment [8], 1.22%; in experiment [9], 5.65%; in [10], 1.08%.
Consider `CCc1cccc(NC(=O)Nc2ccc(Oc3ccc4nc(NC(=O)OC)[nH]c4c3)cc2)c1`, for which the inhibition came to 0.82% in experiment [1]; 0.05% in experiment [2]; 1.26% in [3]; 0.7% in [4]; 1.1% in [5]; 0.73% in [6]. The inhibition in [7] was 1.13%; in experiment [8], 1.53%; in [9], 4.83%; in experiment [10], 1.88%.
With `COc1ccc(COc2ccc(Cc3cnc(N)nc3N)cc2OC)cc1`, the inhibition in [1] is -0.53%; in experiment [2] it was 1.44%; in experiment [3], 0.52%; in [4], 4%; in experiment [5], 2.57%; in experiment [6], -0.01%. Moreover, the inhibition was found to be 0.42% in [7], 1.37% in experiment [8], 0.34% in experiment [9] and 0.96% in experiment [10].

In general, inhibition refers to the relative decrease from the control value, in per cent.

(Values after ChEMBL document CHEMBL1961873, “Compounds: GSK PKIS; Assays: Nanosyn kinase panel” (2012).)
